Measured values taken from PubChem BioAssay.

target: Alpha-2C adrenergic receptor (Homo sapiens) (UniProt P18825); test: compounds altering alpha2C-coupled GIRK flux – cell-based, HEK293 alpha2C/GIRK1/2, thallium flux, primary screen (AID 624); conditions: thallium flux BTC fluorescence, at 10 µM, actives lie on both sides;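 note: slope of fluorescence ratio to pre-addition baseline per second over 15 to 24 s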
Sequence (P18825 whole entry, looked up): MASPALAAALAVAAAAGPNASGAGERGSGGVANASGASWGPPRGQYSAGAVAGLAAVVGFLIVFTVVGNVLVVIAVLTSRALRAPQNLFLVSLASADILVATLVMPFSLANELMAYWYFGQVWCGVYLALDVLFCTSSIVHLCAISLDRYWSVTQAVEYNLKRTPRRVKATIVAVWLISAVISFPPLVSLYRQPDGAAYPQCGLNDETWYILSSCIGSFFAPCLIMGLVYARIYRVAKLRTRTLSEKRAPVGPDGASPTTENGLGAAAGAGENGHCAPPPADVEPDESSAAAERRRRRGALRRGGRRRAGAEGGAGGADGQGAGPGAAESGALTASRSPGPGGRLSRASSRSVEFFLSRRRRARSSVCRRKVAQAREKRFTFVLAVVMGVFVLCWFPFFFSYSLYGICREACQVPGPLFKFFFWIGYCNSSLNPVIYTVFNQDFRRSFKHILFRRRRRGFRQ

slope, inactive:
O=C1CCCC(O)=C1C=Nc1ccc2c(c1)oc1ccccc12 0.00678
CCOC(=O)c1ccc(N(CC(=O)NC2CCCC2)C(=O)CNC(=O)c2ccco2)cc1 0.0066
COc1cc(NS(=O)(=O)N2CCCC2)cc(OC)c1OC 0.00502
CCOc1ccc(N2CC(C(=O)NCCc3ccc(OC)c(OC)c3)CC2=O)cc1 (stereo not given) 0.00548
Cn1c(=O)c(C(=O)Nc2cccnc2)c(O)c2ccccc21 0.0062
COCCNC(=O)C(c1ccc(C)o1)N(Cc1ccc(OC)cc1)C(=O)Cn1nnc2ccccc21 (stereo not given) 0.00364
O=C(c1cc2cc(Cl)cc(Cl)c2oc1=O)N1CCOCC1 0.0058
COc1ccc2nc(N3CCC(C)CC3)c(C#N)cc2c1 0.00372
C/C(=C\c1ccco1)C1C(C#N)=C(N)OC2=C1C(=O)CC(C)(C)C2 (stereo not given) 0.00426
CCOC(=O)c1c(C)[nH]c(C)c1C(=O)COC(=O)CNC(=O)c1ccc(OCC)cc1 0.00496
CCCCNC(=O)Cn1c(=O)n(C)c2ccccc21 0.00707
c1ccc(OCc2nc3ccccc3[nH]2)cc1 0.00568
O=C(CSc1nc2ccccc2s1)N1CCN(C(=O)c2ccco2)CC1 0.00381
CCCSc1nc(N)c(C#N)c(-c2ccc(C)cc2)c1C#N 0.00536
CN(C(=O)Cn1c(=O)n(CCCCC(=O)NC2CCCC2)c(=O)c2ccccc21)C1CCCCC1 0.00575
CC1(C)CNC(=O)CC(C)(C)N1O 0.00315
COc1ccc(Cl)cc1Nc1nc(NCCO)nc(N2CCCC2)n1 0.00689
CCOC(=O)c1ccc(S(=O)(=O)Nc2cc(C(C)(C)C)no2)cc1 0.00811
CCCCCCn1c(SCC(=O)OC)nc2c1c(=O)[nH]c(=O)n2C 0.00477
COc1ccc(CCNC(=O)CSCc2n[nH]c(=O)[nH]2)cc1OC 0.00502
COc1ccc(-c2nc3c(c(SCC(=O)N4CCOCC4)n2)COC(C)(C)C3)cc1 0.00848
CN1CCN(CC(=O)N2c3ccccc3C(C)(c3ccccc3)CC2(C)C)CC1 (stereo not given) 0.00483
CCN(CC)CCOc1cccc(C(C)C)c1 0.00629
O=C(CN1C(=O)CC(c2ccco2)Sc2ccccc21)Nc1ccccc1F (stereo not given) 0.00681
COCCN(CC(=O)NCc1ccccc1)C(=O)CCC(=O)Nc1ccccn1 0.00555
CCCCc1cc(=O)oc2cc(OCC(=O)N(CC)CC)c(Cl)cc12 0.00654
CC(=O)Nc1cccc(NC(=O)c2oc3ccccc3c2C)c1 0.00572
CCN(CC)CCCn1c(=S)[nH]c2cc(Cl)ccc2c1=O 0.00373
CCn1c(SCC(=O)c2ccc(OC)cc2)nnc1C(C)NC(=O)c1ccc(OC)cc1 (stereo not given) 0.00558
CCCCOC(=O)CN1C(=O)c2ccc(C(=O)OCCCC)cc2C1=O 0.00602
CC(C)CCNC(=O)C(c1cccs1)N(CC1CCCO1)C(=O)Cn1nnc2ccccc21 (stereo not given) 0.00299
O=C(CNC(=O)c1ccccc1C(=O)O)c1ccccc1 0.00616
CS(=O)(=O)N1CCCC(C(=O)N2CCOCC2)C1 (stereo not given) 0.00664
Cc1ccc(NC(=O)C2CCCN2S(=O)(=O)c2cccc3cccnc23)cc1F (stereo not given) 0.00633
Cc1cc(C(=O)NCCCN2CCOCC2)n(-c2ccccc2)n1 0.00682
CCc1nn(CC(=O)N2CCN(Cc3ccc4c(c3)OCO4)CC2)c(=O)c2cc3occc3n12 0.00432
Cc1ccc2c(c1)nnn2C1CCN(C(=O)NC23CC4CC(CC(C4)C2)C3)CC1 0.00535
CCN(CC)CCOC(=O)c1c(C)oc2ccc(O)cc12 0.00511
Cc1onc(-c2ccccc2Cl)c1C(=O)NCc1cccnc1 0.00593
COc1cccc(NC(=O)c2ccco2)c1 0.00282
